Bioassay records (PubChem)
Only some compounds are listed: those with a hit (about 1.2% of all), similar ones and a draw of the others.
RGS7-Gao reg = RGS7-Galphao binding modulators, primary screen, biochemical, multiplexed bead flow cytometry; Guanine nucleotide-binding protein G(o) subunit alpha (Homo sapiens), P09471; actives lie on both sides; binding response (% of control), % at 10 µM; 220,000 tested, 0.35% active; AID 1439, 2008; in the data active = binding response below about 49% or above about 150%; inconclusive = no clear call, values can overlap the other calls; inactive = in between;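 also: fluorescent Galphao held in activated GDP-AlF4 state binding bead-coupled RGS7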
Target sequence (P09471 whole entry, looked up): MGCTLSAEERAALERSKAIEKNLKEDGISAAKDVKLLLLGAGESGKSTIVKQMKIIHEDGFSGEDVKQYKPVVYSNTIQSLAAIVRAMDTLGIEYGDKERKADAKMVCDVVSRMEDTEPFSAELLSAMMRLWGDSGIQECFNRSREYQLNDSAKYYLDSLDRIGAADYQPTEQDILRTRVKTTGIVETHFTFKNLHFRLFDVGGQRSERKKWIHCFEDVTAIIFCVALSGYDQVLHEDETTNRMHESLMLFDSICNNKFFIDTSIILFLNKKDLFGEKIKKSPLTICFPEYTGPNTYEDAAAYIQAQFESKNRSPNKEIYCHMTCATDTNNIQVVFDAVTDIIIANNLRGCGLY
Avidin bead fluor = green autofluorescence of compounds with avidin beads – biophysical, 488/530 nm, flow cytometry, artefact control, profiling panel | AID 1775, 2009 | 220,000 tested, 0.38% active | fluorescence (KMESF) at 10 µM | compound fluorescence 488/530 nm; stronger effect = higher value; in the data active = fluorescence above about 47
RGS4-Gao reg = modulators of RGS4 binding to Galphao, primary screen, biochemical, multiplexed bead flow cytometry; Guanine nucleotide-binding protein G(o) subunit alpha (Homo sapiens), P09471; actives lie on both sides; binding response (% of control), % at 10 µM; 220,000 tested, 0.33% active; AID 1415, 2008; in the data active = binding response below about 49% or above about 150%; inactive = in between;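 also: fluorescent Galphao activated with aluminum fluoride binding bead-coupled RGS4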
RGS8-Gao reg = RGS8-Galphao binding modulators, primary screen, biochemical, multiplexed bead flow cytometry; 220,000 tested, 0.34% active; Guanine nucleotide-binding protein G(o) subunit alpha (Homo sapiens), P09471; actives lie on both sides; response (percent of control binding), % at 10 µM; in the data active = response below about 60% or above about 140%; inactive = in between;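 also: Galphao activated as the GDP aluminium fluoride complex binding bead-coupled RGS8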
RGS16-Gao HTS = modulators of RGS16 binding to Galphao, primary screen, biochemical, human proteins, multiplexed bead flow cytometry; bead-based flow cytometry RGS16-Galphao binding, fluorescence; actives lie on both sides; Regulator of G-protein signaling 16 (Homo sapiens) + Guanine nucleotide-binding protein …; 220,000 tested, 0.38% active; binding response (% of control), % at 10 µM;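 also: Galphao activated by GDP with aluminum fluoride before binding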
Target sequence (O15492 whole entry, looked up): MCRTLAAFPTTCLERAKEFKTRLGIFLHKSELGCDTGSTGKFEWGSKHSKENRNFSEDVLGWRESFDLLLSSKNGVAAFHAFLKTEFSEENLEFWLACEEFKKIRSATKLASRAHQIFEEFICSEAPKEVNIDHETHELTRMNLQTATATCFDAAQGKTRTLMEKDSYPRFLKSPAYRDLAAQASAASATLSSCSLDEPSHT
Target sequence (P09471 whole entry, looked up): as the sequence (P09471 whole entry, looked up) above
GSH fluor = compound fluorescence on glutathione beads, profiling panel, artefact control, biophysical, 488/530 nm, flow cytometry; GSH beads flow cytometry, compound fluorescence 488/530 nm; stronger effect = higher value; fluorescence (KMESF) at 10 µM; 190,000 tested, 0.25% active; in the data active = fluorescence above about 89;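 also: glutathione beads carrying GST-tagged Bcl family fusion proteins plus one bare bead set; values are compound well signal with DMSO vehicle wells as background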
RGS-Gao = modulators of RGS–Galpha-o binding, primary screen, biochemical, multiplexed beads, flow cytometry, RGS4/7/8/16/19; 1,600 tested, 99% active; shares compounds with RGS16-Gao HTS; multiplexed bead flow cytometry; AID 1504, 2009; RGS4–Galpha-o binding response, % at 10 µM;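 also: fluorescently labeled Galpha-o bound to GDP with aluminium fluoride binding biotinylated RGS beads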
Biotin-avidin = disruption of biotin probe capture by avidin, counter-screen for RGS protein interaction modulators, biochemical, flow cytometry, bead-based; shares compounds with RGS16-Gao HTS; streptavidin beads, fluorescein-biotin binding; inhibition, % at 10 µM; 1,700 tested, under 10 active;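 active = inhibition above 50%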;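 also: median green fluorescence of gated singlet beads compared with DMSO control wells; 0% = DMSO wells and 100% = complete loss of bead fluorescence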
RGS8-Gao single = RGS8-Galphao binding modulators, confirmation, biochemical, multiplexed bead flow cytometry, single concentration. 1,700 tested, 3% active. shares compounds with RGS16-Gao HTS. binding response (% of control), % at 10 µM. bead-based flow cytometry RGS8-Galphao binding, fluorescence; actives lie on both sides; in the data active = binding response below about 72% or above about 130%; inactive = in between;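 also: Galphao activated as GDP AlF4 complex before binding bead RGS8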
RGS7-Gao confirm = RGS7-Galphao binding modulators, confirmation, biochemical, multiplexed bead flow cytometry, single concentration; response (percent of control binding), % at 10 µM; bead-based flow cytometry RGS7-Galphao binding; actives lie on both sides; 1,700 tested, 7.8% active; shares compounds with RGS16-Gao HTS; in the data active = response below about 75% or above about 130%; inactive = in between;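 also: fluorescent Galphao activated with GDP and aluminum fluoride binding bead-coupled RGS7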
RGS16-Gao conf = modulators of RGS16-Galphao protein binding, confirmation, biochemical, single concentration, multiplexed bead flow cytometry | bead-based flow cytometry; actives lie on both sides | 1,700 tested, 4% active | AID 1838, 2009 | response (% of control binding), % at 10 µM | shares compounds with RGS16-Gao HTS; in the data active = response below about 74% or above about 130%; inactive = in between;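 also: Galphao activated as the GDP aluminium fluoride complex binding bead-coupled RGS16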
RGS4-Gao confirm = modulators of RGS4-Galphao protein binding, confirmation, biochemical, single concentration, multiplexed bead flow cytometry | 1,700 tested, 4% active | actives lie on both sides | shares compounds with RGS16-Gao HTS | binding response (% of control), % at 10 µM; in the data active = binding response below about 74% or above about 130%; inactive = in between
RGS19-Gao conf = regulators of RGS19-Galphao binding, confirmation, biochemical, single point, multiplexed bead flow cytometry | shares compounds with RGS16-Gao HTS | bead-based flow cytometry RGS19-Galphao binding; actives lie on both sides | response (percent of control binding), % at 10 µM | 1,700 tested, 5% active | AID 1841, 2009; in the data active = response below about 50% or above about 160%; inactive = in between;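 also: 100% = no compound control and 0% = blank background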
The depositor's hits bear a star; ? = inconclusive; / = no result shown; [ ] = another dose, or the depositor's remark. Unless noted, no rule for the calls is given here.

SMILES	RGS7-Gao reg	Avidin bead fluor	RGS4-Gao reg	RGS8-Gao reg	RGS16-Gao HTS	GSH fluor	RGS-Gao	Biotin-avidin	RGS8-Gao single	RGS7-Gao confirm	RGS16-Gao conf	RGS4-Gao confirm	RGS19-Gao conf
CC(Nc1ccc(Cl)cc1)C(=O)NN (configuration not stated)	?	8	102	100	97	/	/	/	/	/	/	/	/
COc1ccc(NC(=O)Cn2nnc(-c3ccc(CN4CCOCC4)cc3)n2)c(OC)c1	129	6	149	145*[activator]	170	13	149*	-4	105	106	106	105	98
Cc1ccc(-n2c(Cn3c(C)nc4ccccc43)n[nH]c2=S)cc1	84	1	86	65	-1.4*	6	86*	0	96	101	90	99	101
COc1ccccc1OCc1csc(NC(=O)c2ccco2)n1	-7.5*	-5	-19*	3.4*	-42	47	/	1	105	104	109	102	116
O=C(NNc1cc(N2CCOCC2)nc(N2CCOCC2)n1)c1ccc(Cl)cc1Cl	12*	0	21*	23*	10*	9	/	-1	93	88	91	91	89
CC(C)(C)C(=O)Nc1cccc(-c2cc(-c3c(Cl)cccc3Cl)no2)c1	?	15	108	99	99	/	/	/	/	/	/	/	/
O=C(Nc1nc2c(F)cc(F)cc2s1)c1ccccn1	99	21	98	102	100	6	/	/	/	/	/	/	/
CC/C(=N\NC(=O)CCC(=O)NCc1ccccc1)c1ccc(O)cc1	92	9	98	98	95	10	/	/	/	/	/	/	/
CCOC(=O)N1CCC(N2CCCC(CO)(Cc3cccc(OC)c3)C2)CC1 (configuration not stated)	100	10	101	103	103	14	/	/	/	/	/	/	/
NC(=O)NC(=O)COC(=O)c1ccccc1OCc1ccc(F)cc1	?	1	40*	55*	40	/	/	-8	114	117	112	114	113
Cn1c(SC2CCCCC2=O)nnc1-c1ccccc1F (configuration not stated)	102	11	105	104	105	14	/	/	/	/	/	/	/
CCOc1c(O)ccc(C2NC(=O)N(C)C(C)=C2C(=O)OC)c1[N+](=O)[O-] (configuration not stated)	436*[activator]	168*	130	80	89	20	130*	0	98	98	97	97	100
COc1ccc(/C=[N+](\[O-])C2N(c3ccccc3)C(=S)SC2(C)C)cc1OC (configuration not stated)	?	6	97	99	96	/	/	/	/	/	/	/	/
CCOc1ccc(NC(=O)CCC(=O)NNC(=O)COc2ccccc2C)cc1	97	11	102	102	101	18	/	/	/	/	/	/	/
COc1ccc(CCNC(=O)c2cnn(-c3ccc(C)c(C)c3)c2NC(=O)c2ccco2)cc1OC	/	/	/	/	/	45	/	-2	102	101	102	102	103
Cc1cc2c3c(ccc(C)c3n1)N=CN2c1ccccc1	/	/	/	/	/	20	/	0	100	80	92	92	87
CCNC(=S)N(Cc1ccc(OC)cc1)C1CC(=O)N(c2ccc(OCC)cc2)C1=O (configuration not stated)	/	/	/	/	/	18	/	0	102	108	107	103	99
COC(=O)c1cn(C(=O)/C=C/c2ccc(OC)c(OC)c2)c2ccccc12	?	9	97	99	97	14	/	/	/	/	/	/	/
CCOCCCNCC(=O)Nc1ccc(S(=O)(=O)NC(C)CC)cc1 (configuration not stated)	97	7	99	98	92	23	/	/	/	/	/	/	/
COc1cc(CC(=O)Nc2ccc(S(=O)(=O)NC3=NCCCCC3)cc2)cc(OC)c1OC	?	8	101	102	104	9	/	/	/	/	/	/	/
Cc1ccccc1NC(=S)NCc1cccn1C	100	6	97	124	178*[activator]	11	97*	-4	102	106	104	106	112
COc1ccc(NS(=O)(=O)c2ccc3c(c2)NC(=O)CO3)cc1	104	10	104	103	102	13	/	/	/	/	/	/	/
CC1CCc2nc(NC(=O)CCSc3ccccc3)sc2C1 (configuration not stated)	79	5	79	70	20*	20	79*	2	102	102	102	102	108
Cc1ccc(C)c(-n2nnnc2SCC(=O)NNC(=O)c2ccco2)c1	104	11	101	102	101	19	/	/	/	/	/	/	/
Cc1cc(C)c2c(N)c(C(=O)NC3CCCC3)sc2n1	147	3	113	142*[activator]	131	21	113*	0	97	73*	87	87	70
